Data on 5 compounds can be found in PubChem BioAssay AID488908 (National Center for Advancing Translational Sciences (NCATS), 2010).

The experiment is described as follows: Secondary Assay for lipid storage modulators: Cytotoxcity for probe SAR. The text has this:
NIH Molecular Libraries Probe Production Centers Network [MLPCN] NIH Chemical Genomics Center [NCGC] MLPCN Grant: 1 R03 MH085686-01 Assay Submitter (PI): Beller, Mathias; Max-Planck-Institut fur Biophysikalische Chemie, Germany. NCGC Assay Overview: Storing lipids as a reservoir for energy or the anabolism of elementary metabolites is a common feature of probably all cells and is conserved from bacteria to humans. The universal cellular lipid storage organelle is the so-called lipid storage droplet (LD). Although ubiquitous, LDs share a simple structure composed of a hydrophobic core that harbors the storage lipids, which is shielded by a droplet-specific phospholipid monolayer to which proteins are attached. The current model of LD biogenesis involves an incorporation of the lipid core into the membrane leaflets of the endoplasmic reticulum (ER) followed by a subsequent budding-like maturation of a LD, which ultimately pinches off. Once released, LD volume can increase by localized lipogenesis or fusion of existing droplet. Storage lipids are re-mobilized enzymatically by lipase activity. Lipase regulation in the adipocyte is heavily studied and involves multiple components including catecholamine signaling, the LD-associated proteins Perilipin and comparative gene identification (CGI-58) and at least two lipases named hormone sensitive lipase (HSL) and adipocyte triglyceride lipase (ATGL). LD regulation outside of the adipocyte is poorly understood and only few components are known. However, there is an urgent need to learn more about ectopic fat depots as mislocalized storage of lipids, for example in the liver or muscle, is an eminent health problem associated with insulin resistance or the metabolic syndrome. We developed a laser-scanning cytometer assay to enable 1,536-well screening and combined the results of the small molecules screen with an RNAi database based on lipid storage. The compound was tested here for cytotoxcity using CellTiter-Glo.
Assay Protocol Summary: Cytotoxcity assay was performed with embryonic Drosophila S3 cells (Bloomington Drosophila Genomics Resource Center [DGRC]). We dispensed 4 uL of cells at 1.25 x 10^6 cells/mL into Greiner solid white 1,536-well plates with a bottle-valve solenoid-based dispenser (Aurora) to obtain 5,000 cells/well. A total of 23 nL of compound solution of different concentrations were transferred to the assay plates using a Kalypsys pin tool equipped with a 1,536-pin array containing 10-nL slotted pins (FP1S10, 0.457-mm diameter, 50.8 mm long; V&P Scientific). One microliter of oleic acid (400 uM) was added, and the plate was lidded with stainless steel rubber gasket lined lids containing pinholes. After 24 hrs of incubation at 24 degrees Celsius and 95% humidity, 4 uL of CellTiter-Glo (Promega) was added to the wells. Luminescence was detected on the Perkin Elmer ViewLux.

Results filed as inconclusive are left out. The source made the active and inactive calls. Calls follow the shape of the dose curve; as a rule, active = well fitted inhibition curve with a large enough effect; inconclusive = small, poorly fitted or top-dose-only effect; inactive = flat fitted curve, though single readings scatter.

As for `CCC/C=C/C/C=C/C=C/C=N/NN=O`, the compound was classed as inactive.
As to `CCOC(=O)C1CCN(C(=O)C2(NC(=O)Nc3ccccc3Cl)CCCC2)CC1`, the call was inactive.
The entry for `CCOc1ccc(CCNC(=O)c2ccc(C(=O)c3ccccc3)cc2)cc1OCC` is “inactive”; for `CCOc1ccc(CCNC(=O)c2ccc(Oc3ccccc3)cc2)cc1OCC` it is “inactive”; for `CCOc1ccc(CCNC(=O)c2ccccc2)cc1OCC` it is “inactive”.
